Each structure is given as a SMILES string. Values joined by “and” are separate entries in the source; they are usually repeats but may differ in a detail not shown here. Identical values can stand only once. Values without a mark were called inactive. Inconclusive results are not listed. Active and inactive are the calls of the source. Unless noted, calls come from the whole dose curve; as a rule, active = well fitted curve in the direction sought with a large enough effect; inconclusive = small, poorly fitted or top-dose-only effect, or another doubt; inactive = no such curve, though single readings can be large; an effect the other way counts as inactive or inconclusive.

Assay [1] is described as follows: S16 Schwann cell PMP22 intronic element firefly luciferase assay (AID 624032).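 Note: series mostly up to about 58 µM; plate controls were DMSO for no effect and PTC124 positive control mean for full effect; nearly all actives have a fitted effect of over 30% in size.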 The method, boiled down: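 Luciferase reporter of PMP22 intronic-element expression in stably transfected S16 rat Schwann cells, read by ONE-Glo luminescence after 24 h compound exposure at 37 C. Activity scaled between DMSO (0%) and positive-control PTC124; concentration-effect curves quality-classified.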

Assay [2] can be described thus: qHTS assay for small molecule agonists of the antioxidant response element (ARE) signaling pathway (AID 651741; active = well fitted activation curve with a large enough effect in the signal ratio; the % refers to the signal ratio; note: potency is the fitted concentration of half-maximal effect; for activation: % of control where 0% means no effect). The method, boiled down: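 Beta-lactamase reporter under ARE control in HepG2 cells, 2,000 per well, was induced by 16 h compound treatment at 37 C. Read-out was fluorescence from LiveBLAzer B/G FRET substrate after 2 h at room temperature.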
On the technique in general: qHTS replaces the single test concentration by a dilution series.

A short description of assay [3]: qHTS assay for environmental chemicals that activate the Aryl hydrocarbon Receptor (AhR) signaling pathway (AID 651777). Note: % of control where 0% means no effect; nearly all actives have a fitted effect of over 15% in size. To be noted: 1A2-DRE human hepatoma cells, luciferase, 24 h; stronger effect = higher value. The method, boiled down:
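Induction of CYP1A2 transcription through AhR is detected by luciferase in 1A2-DRE hepatoma cells. Compounds or DMSO act for 24 hr at 37 C before a 30 min One-Glo step at room temperature.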

In assay [4] the target is Peroxisome proliferator-activated receptor alpha (Homo sapiens) (UniProt Q07869). The assay is described as follows: qHTS assay for small molecule agonists of the peroxisome proliferator-activated receptor alpha (PPARalpha) signaling pathway (AID 651778). Note: % of control where 0% means no effect. To be noted: PathHunter PPARalpha complementation, chemiluminescence, 6 h; stronger effect = higher value. A digest of the protocol:
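Chemiluminescence from complemented enzyme reported PPARalpha activation in cells after 6 hr of compound treatment at 37 C. The detection reagent was incubated for 60 min at room temperature, and compounds were scored as agonists.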

Assay [5] deals with Nuclear receptor ROR-gamma (Homo sapiens) (UniProt P51449). The assay is described as follows: qHTS assay for small molecule antagonists of the retinoid-related orphan receptor gamma (ROR-gamma) signaling pathway (AID 651802).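 Note: CHO cells with doxycycline-induced ROR-gamma expression; series mostly up to about 92 µM; % is set by controls: 0 for no effect and ±100 for the full control effect; nearly all actives have a fitted effect of over 60% in size.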 A digest of the protocol: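 Steps: cells dispensed; compound or DMSO transferred by pin tool; doxycycline added to induce the ROR response element-driven luciferase; plates held 16hr at 37C; ONE-Glo added and luminescence measured.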
Chain of Nuclear receptor ROR-gamma (Homo sapiens) (P51449 whole entry, looked up): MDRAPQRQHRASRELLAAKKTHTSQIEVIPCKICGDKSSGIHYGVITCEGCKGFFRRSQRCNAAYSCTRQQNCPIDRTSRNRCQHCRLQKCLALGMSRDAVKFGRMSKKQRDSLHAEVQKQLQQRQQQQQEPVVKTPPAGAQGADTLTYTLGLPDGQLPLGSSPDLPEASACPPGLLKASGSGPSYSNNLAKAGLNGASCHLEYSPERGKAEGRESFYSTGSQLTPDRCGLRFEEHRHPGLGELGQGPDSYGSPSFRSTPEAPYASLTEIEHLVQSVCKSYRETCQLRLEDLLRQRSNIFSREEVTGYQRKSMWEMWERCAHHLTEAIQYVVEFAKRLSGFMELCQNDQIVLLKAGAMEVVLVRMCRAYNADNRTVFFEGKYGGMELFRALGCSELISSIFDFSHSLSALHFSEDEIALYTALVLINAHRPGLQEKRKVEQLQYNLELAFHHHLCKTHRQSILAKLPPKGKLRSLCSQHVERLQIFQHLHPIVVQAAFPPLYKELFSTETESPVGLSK

The nature of assay [6]: qHTS assay for small molecule activators of the nuclear factor-kappa B (NF-kB) signaling pathway (AID 651749; active = well fitted activation curve with a large enough effect in the signal ratio; the % refers to the signal ratio; note: series mostly up to about 77 µM; % of control where 0% means no effect). The note with it: NF-kB-bla ME-180 cells, beta-lactamase FRET ratio, 16 h; stronger effect = higher value. A digest of the protocol:
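Activation measured after 16 hr compound treatment at 37C, 5% CO2, of 2,000 ME-180 cells/well stably expressing an NF-kB response element–driven beta-lactamase reporter, via FRET-disruption fluorescence.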

Assay [7] in a line: S16 Schwann cell PMP22 intronic element beta-lactamase assay (AID 624044; calls by dose curve;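 note: 0% = DMSO and -100% = potassium clavulanate positive control; nearly all actives have a fitted effect of over 15% in size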). The method, boiled down: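 Beta-lactamase reporter under a PMP22 intronic regulatory element in stable S16 rat Schwann cells; 24 h compound exposure. 460 nm blue signal normalized between DMSO (0%) and potassium clavulanate, with 535 nm FRET tracking viability; curves classed by r2 and response.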
Assay [8] in a line: qHTS assay for small molecule disruptors of the mitochondrial membrane potential - 1 hr assay (AID 651754; calls by dose curve; note: nearly all actives have a fitted effect of over 35% in size; note: potency is the fitted concentration of half-maximal effect). A digest of the protocol: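 Loss of mitochondrial potential shifts the cationic dye from red mitochondrial aggregates to green cytoplasmic monomers. Cells (HepG2) are treated with compound for 1 hr before a 30 min dye incubation at 37C.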
A short description of assay [9]: qHTS assay for small molecule disruptors of the mitochondrial membrane potential - 5 hr assay (AID 651755; calls by dose curve; note: nearly all actives have a fitted effect of over 40% in size; note: potency is the fitted concentration of half-maximal effect). A digest of the protocol: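 Membrane-potential dye readout: red aggregate (540 ex/590 em) versus green monomer (490 ex/535 em) fluorescence after 30 min dye loading, following 5 hr compound exposure at 37C of overnight-plated HepG2 cells.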
The nature of assay [10]: qHTS assay to identify small molecules that stimulate interleukin-8 (IL-8) secretion (AID 651758; active = well fitted activation curve with a large enough effect in the signal ratio; the % refers to the signal ratio; note: 0% is about no effect). A digest of the protocol: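 Secreted IL-8 measured homogeneously by TR-FRET (two labelled anti-IL-8 antibodies, 1-3 h at room temperature) after a 16 h, 37 C compound treatment of THP-1 cells at 2000 cells/well.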

Chain of Peroxisome proliferator-activated receptor alpha (Homo sapiens) (Q07869 whole entry, looked up): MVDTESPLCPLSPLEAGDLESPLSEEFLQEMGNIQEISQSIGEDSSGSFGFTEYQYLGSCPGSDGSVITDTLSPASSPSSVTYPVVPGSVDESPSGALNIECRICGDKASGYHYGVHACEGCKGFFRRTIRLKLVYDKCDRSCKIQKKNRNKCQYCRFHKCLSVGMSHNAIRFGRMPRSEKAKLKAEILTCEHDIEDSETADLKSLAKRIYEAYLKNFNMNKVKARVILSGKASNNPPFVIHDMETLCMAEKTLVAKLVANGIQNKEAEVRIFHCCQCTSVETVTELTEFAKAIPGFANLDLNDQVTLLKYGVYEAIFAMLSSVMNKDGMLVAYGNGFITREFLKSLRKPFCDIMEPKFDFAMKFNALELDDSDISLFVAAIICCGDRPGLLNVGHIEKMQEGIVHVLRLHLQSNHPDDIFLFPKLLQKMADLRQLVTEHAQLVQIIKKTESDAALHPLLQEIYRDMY

On to `Cc1cccc(Nc2ccccc2C(=O)O)c1C`, for which the Potency result in [1] was “inactive”. Also, the Potency in assay [2] was 61.1 µM (active). The activation in assay [3] is 2.22%.

Consider `CCCCCCCC(=O)OCC(COC(=O)CCCCCCC)OC(=O)CCCCCCC`, for which the Potency result in [1] is “inactive”. In addition, the activation in assay [3] is -1.98%. Further, the max response in assay [4] was 4.51%. In assay [5], the outcome was inactive.

For the compound `COC(=O)c1ccc(O)cc1`, the Potency result in assay [1] is “inactive”. For the same compound, the Potency in assay [2] is 19.3 µM (active). Also, the results for the activation in assay [6] and in assay [3] were -2.57% and 7.25%, respectively. The max response in assay [4] is -1.49%.

Regarding `CCCCCCCCCCCCCCCCCCO`, in assay [3], the activation was 0.518%. Further, the max response in assay [4] is -0.423%.

`O=C1c2cccc(O)c2C(=O)c2c(O)cccc21`: the call in assay [7] and in [5] was inactive. Also, the values for the Potency in assay [2], in assay [8] and in assay [9] were 29.8 µM (active), 4.73 µM (active) and 7.5 µM (active), respectively. Further, the activation is -0.734% in [6] and 5.57% in assay [3]. Besides, the max response in assay [4] is -5.75%.

Turning to `CCN(CC)C(=O)c1cccc(C)c1`, the outcome in assay [7], in assay [10] and in assay [5] was inactive. Moreover, the Potency result in [2] and in assay [9] was “inactive” in each case. Besides, in assay [3], the activation is -1.83% and 2%. Moreover, the max response in assay [4] is -2.42% and -0.716%.

Take `CC(=O)Nc1ccccc1`: the Potency result in [1] is “inactive”. For the same compound, the values for the activation in [6] and in assay [3] were -0.999% and -1.4%, respectively. The max response in assay [4] is -5.14%.

Consider `O=C1C(c2[nH]c3ccccc3c2O)=Nc2ccccc21`, for which the Potency result in [1] is “inactive”. Also, the call in assay [7] and in assay [5] was inactive. For the same compound, the Potency in assay [2] was 47.3 µM (active). Moreover, in assay [6], the activation was -0.0626%. Besides, the max response in [4] was -5.35%.

`Cc1cc(C)nc(NS(=O)(=O)c2ccc(N)cc2)n1`: the Potency result in assay [1] and in assay [2] was “inactive” throughout. The activation in [3] is -1.73% and 0.131%. The max response in [4] is -5.72% and -2.38%.

Consider `CC[N+](CC)(CC(=O)Nc1c(C)cccc1C)Cc1ccccc1`, for which the Potency entry in assay [1] and in assay [2] was “inactive” each time. For the same compound, the activation in assay [3] is 0.016%. The max response in [4] is 1.81%.

For the compound `FC(F)(F)C(Cl)Br` (centres undefined), the Potency result in assay [1] is “inactive”. Also, the compound was called inactive in [10]. Besides, in assay [3], the activation is 0.539%. Besides, the max response in assay [4] is -5.56%.

Regarding `CN(C/C=C/C#CC(C)(C)C)Cc1cccc2ccccc12`, the result in assay [7] was inactive.

On to `NNC(=O)CP(=O)(c1ccccc1)c1ccccc1`, for which the compound was classed as inactive in assay [7].

For the compound `O=C(O)CCCCC1CCSS1` (centres undefined), the Potency result in assay [1] is “inactive”. For the same compound, in [2], the Potency is 48.6 µM (active) and 37.6 µM (active). Besides, the activation is -0.268% and -2.59% in assay [6]; 1.47% and -0.721% in [3]. The compound was classed as inactive in assay [10]. Moreover, the max response in assay [4] was -5.44% and -4.99%.

On to `CC(=O)NS(=O)(=O)c1ccc(N)cc1`, for which the Potency result in assay [1], in assay [8] and in [9] was “inactive” each time. The compound was classed as inactive in assay [7] and in assay [5]. Besides, the activation is -0.656% in assay [6] and -0.967% in assay [3]. Further, in assay [4], the max response was -6.08%.

Turning to `Cc1ccc(C(C)C)c(O)c1`, the Potency entry in assay [1] and in assay [2] was “inactive” each time. The activation in [6] is -1.79%; in assay [3] it was 0.149%. The max response in assay [4] is -0.976%.

As for `CC(=O)Nc1ccc(C(=O)O)cc1`, the Potency entry in assay [1] is “inactive”. Moreover, the activation is -1.2% in assay [6] and 0.454% in [3]. Also, the max response in [4] was -0.167%. The outcome in [5] was inactive.

On to `CC(=O)Nc1cccc(O)c1`, for which the Potency entry in [1] and in assay [2] was “inactive” each time. Moreover, the results for the activation in assay [6] and in assay [3] were 0.693% and 2.7%, respectively. The max response in [4] is -0.0766%.

Regarding `CCCCOC(=O)c1ccc(N)cc1`, the Potency entry in assay [1], in assay [8] and in [9] was “inactive” throughout. Also, the compound was called inactive in assay [7], in assay [10] and in [5]. The figures for the activation in assay [6] and in [3] were -0.245% and 13%, respectively. The max response in assay [4] is -1.13%.

For `C=CCNC(N)=S`, the Potency result in [1] and in assay [2] was “inactive” throughout. In addition, the activation in [6] is -0.527%; in [3] it was 0.627%. Besides, in assay [10], the outcome was inactive. Besides, the max response in assay [4] is -1.33%.

In the case of `COc1ccc(O)cc1`, the Potency entry in assay [1] and in assay [2] was “inactive” each time. In addition, the activation in assay [6] was 0.533%; in assay [3], 0.2%. For the same compound, the max response in assay [4] was -1.68%.

On to `Cc1ccsc1C(=CCCN1CCC[C@@H](C(=O)O)C1)c1sccc1C`, for which the outcome in assay [7] was inactive.

`Cc1cc(O)cc(C)c1Cl`: the Potency entry in assay [1] is “inactive”. The call in assay [7] was inactive. Further, the Potency in assay [2] is 10.9 µM (active). In addition, in [6], the activation was -0.418%. Besides, the max response in assay [4] is -0.107%.

`Cc1cc(=O)[nH]c(=S)[nH]1`: the Potency result in assay [1] was “inactive”. The activation in assay [6] is -0.135%; in assay [3] it was -0.745%. Besides, the compound was classed as inactive in assay [10] and in assay [5]. Besides, in [4], the max response is -5.54%.

As to `COc1cc(O)cc(O)c1`, the compound was classed as inactive in assay [7].

For the compound `Cc1c(C(=O)NCCO)[n+](=O)c2ccccc2n1[O-]`, in assay [1], the Potency entry is “inactive”. In addition, the activation in [6] was -3.75%; in [3] it was -0.247%. Besides, in [4], the max response was -1.31%.

For the origin of these results see PubChem BioAssay (NCATS).
